# Laboratory results taken from PubChem BioAssay AID651834 (Broad Institute, 2012).
# Unmarked numbers belong to inactive results. How the calls were made is not given here.
# Biological target: Kelch-like ECH-associated protein 1 (Homo sapiens) (UniProt Q14145)
# Experiment: disruptors of Keap1/Nrf2 protein interaction – biochemical, fluorescence polarization, dry powder, set 4, dose response (AID 651834)
# Conditions: Keap1-Nrf2 peptide fluorescence polarization, plate reader; series mostly up to 100 µM; inhibition: at the top concentration
# Kelch-like ECH-associated protein 1 (Homo sapiens), sequence (Q14145 whole entry, looked up): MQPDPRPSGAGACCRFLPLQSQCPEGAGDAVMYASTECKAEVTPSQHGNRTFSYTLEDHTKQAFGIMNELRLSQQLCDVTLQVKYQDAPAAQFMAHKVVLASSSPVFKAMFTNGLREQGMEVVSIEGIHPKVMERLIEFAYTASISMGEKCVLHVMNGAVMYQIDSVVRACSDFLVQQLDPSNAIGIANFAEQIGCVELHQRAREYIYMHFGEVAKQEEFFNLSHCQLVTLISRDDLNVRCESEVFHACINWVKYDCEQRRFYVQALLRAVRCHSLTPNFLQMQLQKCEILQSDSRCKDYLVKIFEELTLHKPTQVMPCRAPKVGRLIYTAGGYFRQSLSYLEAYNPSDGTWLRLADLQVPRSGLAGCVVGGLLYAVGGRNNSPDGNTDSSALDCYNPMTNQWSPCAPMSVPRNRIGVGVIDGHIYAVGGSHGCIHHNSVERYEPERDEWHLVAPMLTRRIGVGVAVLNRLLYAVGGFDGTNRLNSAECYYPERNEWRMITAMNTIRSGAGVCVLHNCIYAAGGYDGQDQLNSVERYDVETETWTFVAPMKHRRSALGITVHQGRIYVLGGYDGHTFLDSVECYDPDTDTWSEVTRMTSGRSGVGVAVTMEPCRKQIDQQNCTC
row,Compound,inhibition
1,O=C1c2ccccc2C(=O)N1CC1c2ccccc2CCN1C(=O)N1CCOCC1 (stereo not given),-3.21% [at 26 µM]
2,O=C1c2ccccc2C(=O)N1CC1c2ccccc2CCN1C(=O)c1cccc(C(F)(F)F)c1 (stereo not given),-4.99%
3,CCN(CC)C(=O)N1CCc2ccccc2C1CN1C(=O)c2ccccc2C1=O (stereo not given),-0.072%
4,CS(=O)(=O)N1CCc2ccccc2C1CN1C(=O)c2ccccc2C1=O (stereo not given),-5.66%
5,O=C(CN1CCc2ccccc2C1CN1C(=O)c2ccccc2C1=O)c1c[nH]c2ccccc12 (stereo not given),32.3%
6,O=C1c2ccccc2C(=O)N1CC1c2ccccc2CCN1C(=O)COc1ccc(Cl)cc1Cl (stereo not given),-1.55%
7,CC(=O)N1CCc2ccccc2C1CN1C(=O)c2ccccc2C1=O (stereo not given),2.33%
8,COc1cc(/C=C/C(=O)N2CCC=CC2=O)cc(OC)c1OC,6.02% [at 26 µM]
9,O=C1c2ccccc2C(=O)N1CC1c2ccccc2CCN1S(=O)(=O)c1cccc2cccnc12 (stereo not given),0.033%
10,COc1cc(OC)cc(C(=O)N2CCc3ccccc3C2CN2C(=O)c3ccccc3C2=O)c1 (stereo not given),-3.3%
